From PubChem BioAssay come the findings set out here.

Test [1] has as its system XIP peptide (Xip251-270) binding. As to the kind of experiment: small-molecule binders of XIP peptide, primary screen, biochemical, small-molecule microarray, fluorescence 635/667 nm, 0.1 µg/mL protein (AID 1182). The settings on record: fluorescent protein binding, 635 nm, higher = more signal, called active from +8 up or from −8 down.
A further test deals with XIP peptide (Xip251-270). In words: small-molecule binders of XIP peptide, primary screen, biochemical, small-molecule microarray, fluorescence 635/667 nm, 0.5 µg/mL protein (AID 1183). Conditions: small-molecule microarray binding, fluorescence 635 nm; higher = more signal.
Test [2] in a line: Plasmodium falciparum growth inhibition, primary screen, strain 3D7, DAPI fluorescence, 100 nL (AID 1184).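 Also: parasites grown inside human red blood cells in medium with human serum.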 Conditions: P. falciparum 3D7 growth, 3 d, higher = more signal.
Test [3] concerns the target Homeobox protein Hox-A13 (Mus musculus) (UniProt Q62424). As to the kind of experiment: inhibitors of HoxA13-DNA binding, primary screen, biochemical, fluorescence polarization, labeled oligonucleotide (AID 1185). Conditions: 15 min, higher = more signal, called active from +8 up or from −8 down.
Test [4] in a line: inhibitors of hydroxyurea-induced Chk1 phosphorylation, primary screen, imaging, HeLa, phospho-Chk1 antibody, percent positive cells (AID 1186). The settings on record: hydroxyurea-induced phospho-Chk1 immunofluorescence imaging, higher = more signal.
The nature of test [5]: inhibitors of hydroxyurea-induced Chk1 phosphorylation, primary screen, imaging, HeLa, phospho-Chk1 nuclear intensity (AID 1187). The settings on record: hydroxyurea-induced phospho-Chk1 immunofluorescence imaging, higher = more signal.

Calls of active or inactive are those of the source. Unless noted, no rule for the calls is given here.

Homeobox protein Hox-A13 (Mus musculus), sequence (Q62424 whole entry, looked up): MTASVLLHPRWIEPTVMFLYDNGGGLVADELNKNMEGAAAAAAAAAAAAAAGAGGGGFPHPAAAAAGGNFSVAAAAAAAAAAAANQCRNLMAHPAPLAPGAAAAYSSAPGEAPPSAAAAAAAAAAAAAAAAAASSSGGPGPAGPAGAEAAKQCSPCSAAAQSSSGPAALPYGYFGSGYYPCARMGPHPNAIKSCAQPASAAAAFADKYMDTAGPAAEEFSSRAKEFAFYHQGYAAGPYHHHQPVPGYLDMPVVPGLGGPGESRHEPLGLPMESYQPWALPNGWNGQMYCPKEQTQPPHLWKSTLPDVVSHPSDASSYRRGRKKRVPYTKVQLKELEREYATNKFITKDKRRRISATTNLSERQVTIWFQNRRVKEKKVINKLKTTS

In the case of `C=C[C@H](C)[C@@H](OC(=O)Nc1ccc(SC)cc1)c1ccc(OCCO)cc1`, the composite z-score in test [1] was -0.0975 (inactive); with XIP peptide (Xip251-270), -0.0208. The z-score in test [2] was -0.526; in test [3] it was -4.53 (inactive); in test [4], -0.328 (inactive); in test [5] it was -0.809 (inactive).

As to `CCOC(=O)C1=CCC(c2ccncc2)N(S(=O)(=O)c2ccc(C)cc2)C1` (configuration not stated), the composite z-score in test [1] is 0.373 (inactive); in the test with XIP peptide (Xip251-270), 0.835. Also, the z-score is -0.886 in test [2], -4.63 (inactive) in test [3], 0.0325 (inactive) in test [4] and 0.104 (inactive) in test [5].

Take `C[C@]12C(=O)N(CCO)[C@@H]3C(=O)N(c4ccc(Cl)cc4)CC=CC31O[C@@H]1/C=C\CCCOC(=O)C12` (some centres not stated): the composite z-score in test [1] was -0.0502 (inactive); in the test with XIP peptide (Xip251-270), 0.913. The z-score in test [2] was -1.39; in test [3], -3.46 (inactive); in test [4], 0.245 (inactive); in test [5] it was 0.129 (inactive).

For the molecule `C=CCOC(=O)[C@@H]1[C@H]2C(=O)O[C@H](c3ccccc3)[C@H](c3ccccc3)N2[C@H](c2ccc(OCCOC(=O)[C@H]3C[C@H]4C(=O)N[C@@H](CCCCN(C)C)C(=O)N4[C@H]3c3cccc(OCCO)c3)cc2)[C@@]12C(=O)Nc1ccccc12`, the composite z-score was 0.876 (inactive) in test [1] and 0.686 in the test with XIP peptide (Xip251-270). Moreover, the z-score in test [2] is -0.405; in test [3] it was -1.64 (inactive); in test [4], -0.224 (inactive); in test [5], -0.375 (inactive).

As to `C=C(COC)/C(=C/C[C@@H](OC(C)=O)c1cccc(OCCO)c1)c1cnc2ccccc2c1`, the composite z-score in test [1] is 0.281 (inactive); in the test with XIP peptide (Xip251-270), 0.21. In addition, the z-score in test [2] is -3.1; in test [3], -5.52 (inactive); in test [4] it was 0.271 (inactive); in test [5], -0.181 (inactive).

Consider `COc1ccc(NN2C(C(O)c3ccc(F)cc3)C=CC3C(=O)N(C4CCCCC4)C(=O)C32)cc1` (configuration not stated), for which the composite z-score is 0.331 (inactive) in test [1] and 0.878 with XIP peptide (Xip251-270). In addition, the z-score in test [2] is -0.517; in test [3] it was -4.3 (inactive); in test [4] it was 0.472 (inactive); in test [5] it was 0.0539 (inactive).

For `CCCCCN1CC=CC23O[C@@H]4/C=C\CCCOC(=O)C4[C@H]2C(=O)N(CCO)[C@@H]3C1=O` (some centres not stated), the figures for the composite z-score (in test [1]; in the test with XIP peptide (Xip251-270)) were -0.0751 (inactive) and 0.663, respectively. The z-score in test [2] is -1.31; in test [3], -3.77 (inactive); in test [4] it was 0.169 (inactive); in test [5], 0.205 (inactive).

`COCCOC(=O)N1C(=O)[C@@]2(c3cc(C#CCCO)ccc31)[C@H](C(=O)N1CCN(c3ncccn3)CC1)[C@H]1C(=O)O[C@H](c3ccccc3)[C@H](c3ccccc3)N1[C@@H]2c1ccc(OCCO)cc1`: the results for the composite z-score (in test [1]; in the test on XIP peptide (Xip251-270)) were 0.472 (inactive) and 0.838, respectively. Moreover, the z-score is -2.04 in test [2], 0.211 (inactive) in test [3], -0.0621 (inactive) in test [4] and -0.0646 (inactive) in test [5].

Regarding `O=C1N(Cc2ccccc2)c2ccccc2C[C@@]12N=C(c1ccc(OCCCO)cc1)O[C@H]2c1ccccc1`, the figures for the composite z-score (in test [1]; in the test on XIP peptide (Xip251-270)) were 1.85 (inactive) and 0.541, respectively. Also, the z-score in test [2] is -2.52; in test [3] it was -5.07 (inactive); in test [4], 0.134 (inactive); in test [5], 0.553 (inactive).

Take `[N-]=[N+]=NCc1ccccc1[C@H]1OC(c2ccc(OCCCO)cc2)=N[C@@]1(Cc1ccccc1N=[N+]=[N-])C(=O)O`: the results for the composite z-score (in test [1]; with XIP peptide (Xip251-270)) were 0.107 (inactive) and 0.76, respectively. The z-score is 0.58 in test [2], -4.41 (inactive) in test [3], -0.0666 (inactive) in test [4] and 0.194 (inactive) in test [5].

For `C[C@H]1C2[C@H](Cc3ccccc3)NC(=O)[C@]23C(=O)N[C@@H](Cc2ccccc2)C(=O)N2CCC[C@H]2C(=O)NC/C=C/CC/C=C/C3[C@@H]2O[C@]12C` (some centres not stated), the composite z-score in test [1] was 0.182 (inactive); in the test on XIP peptide (Xip251-270) it was 0.457. The z-score is -2.99 in test [2], -7.13 (inactive) in test [3], -0.234 (inactive) in test [4] and -0.437 (inactive) in test [5].

For `Cc1cccc([C@H]2C[C@H]3C(Br)=C[C@@]2(CO)C(=O)[C@]32CO2)c1`, the composite z-score is 1.48 (inactive) in test [1] and 0.137 with XIP peptide (Xip251-270). Moreover, the z-score in test [2] was 1.54; in test [3], -1.41 (inactive); in test [4] it was -0.272 (inactive); in test [5], -0.557 (inactive).

For the molecule `O=C(CS)NCCCCCCNC(=O)[C@H]1C[C@H]2C(=O)NCC(=O)N2[C@H]1c1cccc(OCCO)c1`, the composite z-score was 0.419 (inactive) in test [1] and 0.702 in the test with XIP peptide (Xip251-270). Further, the z-score in test [2] is -1.34; in test [3], -2.25 (inactive); in test [4], -0.321 (inactive); in test [5] it was -0.529 (inactive).

On to `C=CCNC(=O)[C@H]1[C@@H]2C(=O)O[C@@H](c3ccccc3)[C@@H](c3ccccc3)N2[C@@H](c2ccc(OCCO)cc2)[C@]12C(=O)N(C(=O)OCCOC)c1ccc(C#CCNC(N)=O)cc12`, for which the composite z-score is 0.797 (inactive) in test [1] and 0.579 in the test on XIP peptide (Xip251-270). Further, the z-score is 0.0978 in test [2], -1.67 (inactive) in test [3], -0.128 (inactive) in test [4] and -0.209 (inactive) in test [5].

For the molecule `COC(=O)C(CC#Cc1ccc2c(c1)[C@]1(C(=O)N2)[C@H](C(=O)N2CCCCCCC2)[C@H]2C(=O)O[C@H](c3ccccc3)[C@H](c3ccccc3)N2[C@@H]1c1ccc(OCCO)cc1)C(=O)OC`, the composite z-score in test [1] is 6.2 (inactive); in the test with XIP peptide (Xip251-270), 0.956. Further, the z-score in test [2] was -2.14; in test [3] it was -6.85 (inactive); in test [4], 0.185 (inactive); in test [5] it was 0.331 (inactive).

Regarding `COc1ccc(C(O)C2C=CC3C(=O)N(C)C(=O)C3N2Nc2ccccc2)cc1` (configuration not stated), the composite z-score in test [1] was 0.488 (inactive); in the test on XIP peptide (Xip251-270) it was 0.592. Besides, the z-score in test [2] was -0.142; in test [3] it was -3.64 (inactive); in test [4] it was 0.158 (inactive); in test [5], -0.0307 (inactive).

`COc1cc(Cc2cc3c(c(-c4ccccc4)n2)[Si](C(C)C)(C(C)C)OC3)cc(OC)c1OC`: the composite z-score in test [1] was -0.166 (inactive); in the test on XIP peptide (Xip251-270) it was -1.01. Moreover, the z-score in test [2] is -0.822; in test [3] it was -0.497 (inactive); in test [4], -0.628 (inactive); in test [5], -0.317 (inactive).
